{"source": "the antibiotic and cytotoxicity screens of Wong et al. (2023)", "note": "The campaign covered roughly 39,000 compounds. About 3,300 (8.5%) were called active. This is one part of a sample in which actives are shown more often than they occur.", "data": [{"test_system": "HepG2", "test": "cytotoxicity call (relative viability < 0.9)", "details": "10 µM", "values": [{"smiles": "C[C@@H]1CN([C@@H](C)CO)C(=O)c2cc(NC(=O)Nc3ccc4c(c3)OCO4)ccc2O[C@@H]1CN(C)C(=O)Nc1ccc(C(F)(F)F)cc1", "cytotoxicity call": "inactive"}, {"smiles": "C[C@H](CO)N1C[C@H](C)[C@@H](CN(C)S(=O)(=O)c2ccccc2F)Oc2ncc(C#Cc3ccccc3)cc2C1=O", "cytotoxicity call": "inactive"}, {"smiles": "O=C(C[C@@H]1C[C@@H]2c3cc(NS(=O)(=O)c4ccc(F)cc4)ccc3O[C@@H]2[C@H](CO)O1)NCC(F)(F)F", "cytotoxicity call": "inactive"}, {"smiles": "N=C(N)NCCCCNC(=N)N", "cytotoxicity call": "active"}, {"smiles": "COc1ccc2c3c([nH]c2c1)[C@H](CO)N(C[C@]13CCN(CC1)C(=O)c1cccnc1)C(=O)c1cccnc1", "cytotoxicity call": "inactive"}, {"smiles": "C[C@@H]1CCCCO[C@H](CN(C)C(=O)CCC(F)(F)F)[C@H](C)CN([C@@H](C)CO)C(=O)c2cc(NC(=O)CCCCCC(=O)Nc3ccccc3N)ccc2O1", "cytotoxicity call": "inactive"}, {"smiles": "OCCCn1cnnc1", "cytotoxicity call": "inactive"}, {"smiles": "C[C@@H]1CCCCO[C@H](CN(C)S(=O)(=O)c2ccc(Cl)cc2)[C@@H](C)CN([C@H](C)CO)C(=O)c2cc(NC(=O)Cc3ccccc3)ccc2O1", "cytotoxicity call": "active"}, {"smiles": "C[C@H](CO)N1C[C@H](C)[C@@H](CN(C)CC2CCCCC2)Oc2c(NC(=O)Nc3ccccc3)cccc2C1=O", "cytotoxicity call": "inactive"}, {"smiles": "CCC[C@@H](O)C#Cc1cnc2c(c1)C(=O)N([C@H](C)CO)C[C@H](C)[C@H](CN(C)S(=O)(=O)c1cccc(F)c1)O2", "cytotoxicity call": "inactive"}, {"smiles": "C=CC[C@@H](CC(=O)NCCO)C(=O)NC[C@H](OC(=O)[C@H](CC=C)CC(=O)OC(C)(C)C)c1ccccc1", "cytotoxicity call": "inactive"}, {"smiles": "CNC(=O)c1c(O)c2ccccc2n(C)c1=O", "cytotoxicity call": "active"}, {"smiles": "Cc1ccc(-c2csc(-c3ccc(CN)cc3)n2)cc1", "cytotoxicity call": "inactive"}, {"smiles": "NNC(=O)Cc1nc2ccccc2[nH]1", "cytotoxicity call": "inactive"}, {"smiles": "C[C@H]1CN([C@@H](C)CO)C(=O)c2cc(NC(=O)CCCCCC(=O)Nc3ccccc3N)ccc2O[C@@H]1CN(C)C(=O)Nc1ccc(C(F)(F)F)cc1", "cytotoxicity call": "inactive"}, {"smiles": "C[C@@H]1CN([C@@H](C)CO)S(=O)(=O)c2ccc(-c3ccc(C(=O)N(C)C)cc3)cc2O[C@H]1CN(C)C(=O)C1CCC1", "cytotoxicity call": "inactive"}]}]}
